Unmarked numbers belong to inactive results.

In this test the test system is Vero E6 infected with SARS-CoV-2. Nature of the test: inhibition of SARS-CoV-2 cytopathic effect; higher = more antiviral protection, active = above 15. To be noted: 48 h. In general terms: Damage to the host cells serves as the signal in cytopathic effect assays.

In the case of `O=C(O)c1c(Sc2ccccc2)c2cc(Cl)ccc2n1Cc1ccc(Cl)cc1`, the “inhibition of SARS-CoV-2 cytopathic effect” value (“inhibition” for short) by setting is: (1 nM) 1.19%; (8.33 nM) -0.87%; (100 nM) -0.5%; (833.33 nM) 3.75%; (10000 nM) 1.7%.
The matching figures for `Cc1cc(CN2CCN(c3c(Br)cnc4nc(-c5ccc(N6CCN(C)CC6)cc5)[nH]c34)CC2)no1`: -1.63%, -1.4%, -0.54%, -5% and -6.41%.
The matching figures for `N[C@@H]1CCCCN(c2c(F)cc3c(=O)c(C(=O)O)cn(C4CC4)c3c2Cl)C1` [besifloxacin]: -2.51%, 1.39%, 2.41%, 2.48% and 2.15%.
Turning to `OC(CNCC(O)C1CCc2cc(F)ccc2O1)C1CCc2cc(F)ccc2O1` (stereo not given) [nebivolol], the “inhibition” value is, setting by setting: (1 nM) -8.56%; (8.33 nM) -2.57%; (100 nM) -0.54%; (833.33 nM) -2.81%; (10000 nM) -3.97%.
`CCCCC[C@H](O)/C=C/[C@H]1[C@H](O)CC(=O)[C@@H]1C/C=C\CCCC(=O)O` [dinoprostone]: the “inhibition” value is -2.72% (1 nM); 0.16% (8.33 nM); -4.2% (100 nM); 0.3% (833.33 nM); 0.05% (10000 nM).
With `CC(C)(C)C(=O)/C(=N/c1ccc(Cl)cc1)NNc1ccc(Cl)cc1`, the “inhibition” value was 1.8% (1 nM); -0.69% (8.33 nM); 1.03% (100 nM); 0.66% (833.33 nM); -7% (10000 nM).
Turning to `O[C@@H](CN1CCC(Cc2ccc(F)cc2)CC1)c1ccc(Cl)cc1` (racemic) [eliprodil], the “inhibition” value was 0.81% (1 nM); 0.95% (8.33 nM); 0.19% (100 nM); 2.59% (833.33 nM); -0.42% (10000 nM).
`CC(C)C(=O)Nc1ccc([N+](=O)[O-])c(C(F)(F)F)c1` [flutamide]: the “inhibition” value is, setting by setting: (1 nM) -1.61%; (8.33 nM) -1.6%; (100 nM) -3.44%; (833.33 nM) -2.92%; (10000 nM) -5.12%.
In the case of `CC(C)C[C@H](NC(=O)OCc1ccccc1)C(=O)N[C@@H](C[C@@H]1CCNC1=O)C(O)S(=O)(=O)O` (stereo not given in full) [GC376 sodium], the “inhibition” value is 0.45% (1 nM); -0.81% (8.33 nM); 0.28% (100 nM); -0.83% (833.33 nM); 70.6% (active) (10000 nM).
In the same order, the values of `COc1cc2nccc(Oc3ccc(NC(=O)C4(C(=O)Nc5ccc(F)cc5)CC4)cc3)c2cc1OC` [cabozantinib] are 1.77%, 1.83%, -0.89%, -1.04% and -14.2%.
As for `Cc1ccc(/C(=C\CN2CCCC2)c2cccc(/C=C/C(=O)O)n2)cc1` [acrivastine], the “inhibition” value is 0.5% (1 nM); -0.13% (8.33 nM); 0.75% (100 nM); 6.14% (833.33 nM); 1.35% (10000 nM).
The matching figures for `CC(C)(C)c1ccc(CN(Cc2cccc(OCC(=O)O)c2)S(=O)(=O)c2cccnc2)cc1` [evatanepag]: -1.15%, -0.63%, -1.94%, -1.15% and -2.53%.
As for `CC(=O)N(CC(O)CO)c1c(I)c(C(=O)NCC(O)CO)c(I)c(C(=O)NCC(O)CO)c1I` (stereo not given) [iohexol], the “inhibition” value (1 nM) is -1.99%; the “inhibition” value (8.33 nM) is -0.81%; the “inhibition” value (100 nM) was -1.68%; the “inhibition” value (833.33 nM) is -0.74%; the “inhibition” value (10000 nM) was 2.67%.
In the same order, the values of `CCCCC(CC)CNC(=N)NC(=N)NCCCCCCNC(=N)NC(=N)NCC(CC)CCCC` (stereo not given) [alexidine] are -2.11%, 4.36%, 2.23%, -6.06% and -18.2%.
The matching figures for `CC(=O)OCC1=C(C(=O)O)N2C(=O)[C@@H](NC(=O)CS/C(=N/C(C)C)NC(C)C)[C@H]2SC1` [cefathiamidine]: -0.52%, -0.04%, 1.14%, 0.34% and 0.26%.
Take `CC(C)(C)c1ccc(-c2nc3c(N4CCN(Cc5ccc6nccnc6c5)CC4)cccc3[nH]2)cc1`: the “inhibition” value was 1.45% (1 nM); 1.91% (8.33 nM); 1.44% (100 nM); -0.5% (833.33 nM); 4.93% (10000 nM).
In the same order, the values of `[Cl][Ti][Cl].c1cc[cH-]c1.c1cc[cH-]c1` [titanocene-dichloride] are 3.56%, -0.14%, 1.81%, -1.85% and 0.26%.
Turning to `CC(C)c1ccccc1S(=O)(=O)c1cc(N)c2ncccc2c1[N+](=O)[O-]`, the “inhibition” value reads like this: (1 nM) 1.33%; (8.33 nM) 1.24%; (100 nM) 0.12%; (833.33 nM) 5.82%; (10000 nM) 9.31%.
The matching figures for `CCCCCCCCCCCCCCCc1cccc(OCC(=O)NCCO)c1`: -0.98%, -2.66%, -0.69%, 1.46% and -1.78%.
The matching figures for `CCOC(=O)C1=C[C@@H](OC(CC)CC)[C@H](NC(C)=O)[C@@H](N)C1` [oseltamivir-phosphate]: -2.66%, -6.65%, -4.22%, -6.18% and 0.67%.

Source of the values: the supplement of paper PMC13380429.
